Screening results: PubChem, National Center for Advancing Translational Sciences (NCATS)
FLuc counter – qHTS profiling assay for firefly luciferase inhibitor/activator using purifed enzyme and Km concentrations of substrates (counterscreen for miR-21 project); Potency, µM (doses to about 57.5 µM), hits mostly inhibitors; 360,000 tested, 6.9% active; Luciferin 4-monooxygenase (Photinus pyralis), P08659; purified FLuc, Km substrates, luminescence inhibition; AID 588342, 2011; note: nearly all actives have a fitted effect of over 55% in size
Target sequence (P08659 whole entry, looked up): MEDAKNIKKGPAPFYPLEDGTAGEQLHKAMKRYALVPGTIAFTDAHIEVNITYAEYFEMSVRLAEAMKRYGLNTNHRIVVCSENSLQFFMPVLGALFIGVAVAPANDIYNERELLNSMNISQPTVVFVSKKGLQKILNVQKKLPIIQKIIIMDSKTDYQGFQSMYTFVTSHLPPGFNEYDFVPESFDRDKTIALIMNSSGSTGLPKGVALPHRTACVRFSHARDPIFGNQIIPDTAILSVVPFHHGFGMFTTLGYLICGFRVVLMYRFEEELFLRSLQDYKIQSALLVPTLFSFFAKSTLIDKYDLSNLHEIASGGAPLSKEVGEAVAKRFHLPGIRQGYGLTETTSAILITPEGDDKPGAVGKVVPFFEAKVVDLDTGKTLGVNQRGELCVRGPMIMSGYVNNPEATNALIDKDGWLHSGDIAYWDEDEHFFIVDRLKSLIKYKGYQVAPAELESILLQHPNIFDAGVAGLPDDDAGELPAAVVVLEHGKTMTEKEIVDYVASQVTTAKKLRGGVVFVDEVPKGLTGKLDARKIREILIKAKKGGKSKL
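Biochemical qHTS of compounds, final roughly 60 µM downward over six points, against 10 nM purified firefly luciferase using Km concentrations of substrates (10 uM D-luciferin, 10 uM ATP) in Tris acetate pH 7.5 buffer; luminescence output.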
Rab9 prom act – qHTS Assay for Rab9 Promoter Activators; Huh7 Rab9 promoter-luciferase reporter, luminescence, 24 h; Potency, µM (series often up to 9.22 µM), most hits filed as activators; 320,000 tested, 2.8% active; AID 485297, 2010; note: nearly all actives have a fitted effect of over 60% in size
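Luminescence read-out: Huh7 cells stably expressing Rab9-luciferase, treated 24 h with compound at 37 °C, then lysed with luciferase reagent for 10 min at ambient before reading.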
ELG1 genotoxic – qHTS screen for small molecules that induce genotoxicity in human embryonic kidney (HEK293T) cells expressing luciferase-tagged ELG1. HEK293T ELG1-luciferase reporter, luminescence, 16 h. Potency, µM (top dose mostly 46 µM), usual class: activators. 330,000 tested, 1.3% active. AID 504466, 2011; note: nearly all actives have a fitted effect of over 60% in size
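Reporter readout depends on ELG1 protein level, which increases with genetic stress. After 16 hr compound exposure at 37 °C, luciferase activity was quantified using ONE-Glo.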
SMN2 splice up – qHTS Assay for Enhancers of SMN2 Splice Variant Expression. HEK293 SMN2-luciferase splicing reporter, luminescence, 30-36 h. Potency, µM (top dose mostly 46.1 µM), actives largely listed as activators. 210,000 tested, 2.8% active; note: nearly all actives have a fitted effect of over 55% in size
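HEK293 cells carry an SMN2 minigene-luciferase reporter in which exon 7 inclusion puts luciferase in frame. Cells were seeded at 2000 cells/well, attached for 10-12 hours, then exposed to compounds for 30-36 hours at 37C before ONE-Glo luminescence.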
KinaseGlo FLuc – Counterscreen for Luciferase (Kinase-Glo TM) Inhibition | Luciferin 4-monooxygenase (Photuris pensylvanica), Q27757 | Kinase-Glo luciferase, ATP luminescence, 8 min | Potency, µM (top dose mostly 38.3 µM), usual class: inhibitors | 200,000 tested, 0.28% active | AID 1379, 2008; note: nearly all actives have a fitted effect of over 60% in size
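Light output from Kinase-Glo luciferase with luciferin and 10 uM ATP in 50 mM imidazole pH 7.2, KCl, MgCl2, Tween 20, BSA; compound pin-delivered, 8-min ambient incubation, then luminescence read.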
NPC1 prom act – qHTS Assay for NPC1 Promoter Activators; Huh7 NPC1 promoter luciferase reporter, 24 h; Potency, µM (series often up to 9.22 µM), hits mostly activators; 320,000 tested, 2.4% active; AID 485313, 2010; note: nearly all actives have a fitted effect of over 60% in size
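Compounds in DMSO were transferred onto Huh7 NPC1-luciferase reporter cells pre-incubated 2 h; after 24 h at 37 °C, Amplite reagent was dispensed and luminescence recorded 10 min later.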
Large screens that a line does not name were inactive. A selection: hits, their analogues and other compounds. The true share with any hit is near 7.4%. Calls come from the whole dose curve; as a rule, active = well fitted curve in the direction sought with a large enough effect; inconclusive = small, poorly fitted or top-dose-only effect, or another doubt; inactive = no such curve, though single readings can be large; an effect the other way counts as inactive or inconclusive.

O=C(N/N=C/c1cn(-c2ccccc2)nc1-c1cc2ccccc2o1)c1c[nH]c2ccccc12	FLuc counter 1.9µM, Rab9 prom act 1.4µM, ELG1 genotoxic inconclusive, SMN2 splice up 4µM, NPC1 prom act 1.8µM
Cc1ccc(C)c(NC(=S)NNC(=O)c2csc3c2CCCC3)c1	none
Cc1cc(NC(=O)c2ccc3c(c2)OCCO3)ccc1NC(=O)c1ccco1	FLuc counter 0.76µM, Rab9 prom act inconclusive, SMN2 splice up 11µM, KinaseGlo FLuc 11µM, NPC1 prom act inconclusive
COc1ccc(C)cc1NC(=O)c1ccc2c(=O)n3c(nc2c1)CCCCC3	none (no result: KinaseGlo FLuc)
COc1ccc(S(=O)(=O)c2c(O)c(C)cc(NS(=O)(=O)c3ccc(Cl)cc3)c2C(C)C)cc1	FLuc counter inconclusive (no result: Rab9 prom act, ELG1 genotoxic, KinaseGlo FLuc, NPC1 prom act)
Cc1cccc(C(=O)NNC(=O)c2ccccc2O)c1	FLuc counter 21µM, Rab9 prom act inconclusive, ELG1 genotoxic inconclusive, NPC1 prom act 3.2µM (no result: SMN2 splice up, KinaseGlo FLuc)
O=C(c1ccco1)N1CCCC(Nc2ccc3c(c2)OCCO3)C1 (stereo not given)	FLuc counter 24µM, Rab9 prom act inconclusive, ELG1 genotoxic inconclusive, NPC1 prom act inconclusive (no result: SMN2 splice up, KinaseGlo FLuc)
COn1c(-c2ccc(Cl)cc2)nc2ncccc21	FLuc counter 21.3µM, Rab9 prom act inconclusive, ELG1 genotoxic inconclusive, NPC1 prom act inconclusive (no result: SMN2 splice up, KinaseGlo FLuc)
Cc1cc(NC(=O)c2ccco2)ccc1NC(=O)Cc1cccs1	FLuc counter 15µM
Cn1c(SCc2ccccc2)nnc1-c1cnccn1	Rab9 prom act 6.3µM
O=C(N/N=C/c1ccccc1)c1[nH]ncc1Br	FLuc counter 10.7µM, Rab9 prom act 3.16µM, ELG1 genotoxic 14.6µM, SMN2 splice up inconclusive, KinaseGlo FLuc 6.31µM, NPC1 prom act inconclusive
COc1cc(/C=N/N=C2/NC(=O)C(CC(=O)O)S2)ccc1OCc1ccc(Cl)cc1 (stereo not given)	FLuc counter 19µM, ELG1 genotoxic inconclusive, SMN2 splice up 11µM
O=C(Nc1ccccc1Cl)c1ccc(COc2ccc3c(c2)CCC3)cc1	Rab9 prom act inconclusive, ELG1 genotoxic inconclusive, SMN2 splice up 6.31µM, NPC1 prom act inconclusive
O=C(CSc1ncnc2c1cnn2-c1cccc(Cl)c1)NCC1CCCO1 (stereo not given)	none (no result: SMN2 splice up, KinaseGlo FLuc)
O=C(CSCc1ccc(Cl)cc1)N1CCOCC1	FLuc counter inconclusive
Cc1cccc(NC(=O)c2cccc(C(=O)Nc3cccc(C)n3)c2)n1	none (no result: SMN2 splice up, KinaseGlo FLuc)
OC1CCC2Cc3ccccc3N=C12 (stereo not given)	none (no result: FLuc counter, Rab9 prom act, ELG1 genotoxic, SMN2 splice up, NPC1 prom act)
O=C(O)Cc1c[nH]c2ccc(F)cc12	none (no result: FLuc counter, Rab9 prom act, ELG1 genotoxic, NPC1 prom act)
O=C(N/N=C/c1cc(Cl)cc([N+](=O)[O-])c1O)c1ccc2c(c1)OCO2	FLuc counter 10.7µM (no result: SMN2 splice up, KinaseGlo FLuc)
Cc1ccccc1NS(=O)(=O)c1ccc2[nH]cc(C(=O)NC3CCCCC3)c(=O)c2c1	FLuc counter inconclusive (no result: ELG1 genotoxic, SMN2 splice up, KinaseGlo FLuc)
Cc1cc(NC(=O)c2cc(-c3ccccc3)on2)no1	ELG1 genotoxic inconclusive
O=C(OCc1cnc(Cl)s1)c1cccc(Cl)c1	none (no result: SMN2 splice up)
O=C(Nc1ccc(Br)cc1F)c1ccc2nsnc2c1	FLuc counter inconclusive, Rab9 prom act 3.5µM, ELG1 genotoxic 10µM, NPC1 prom act 1.6µM (no result: SMN2 splice up, KinaseGlo FLuc)
Cc1csc(NC(=O)c2ccccc2)n1	FLuc counter 9.5µM, Rab9 prom act 3.5µM, ELG1 genotoxic inconclusive, NPC1 prom act 4µM (no result: SMN2 splice up, KinaseGlo FLuc)
Cc1cccc(NC(=O)c2cccc(C(=O)Nc3cccc(C)c3)c2)c1	none (no result: SMN2 splice up, KinaseGlo FLuc)
CCCOC(=O)c1cccc(Nc2nc(CCC)cc(=O)[nH]2)c1	none (no result: Rab9 prom act, ELG1 genotoxic, KinaseGlo FLuc, NPC1 prom act)
Cc1ccc(C(=O)Nc2ccc(Oc3ccc(C(=O)O)c(C(=O)O)c3)cc2)cc1C	FLuc counter 6µM
CCn1ccc(C(=O)Nc2cccc(Cl)c2)n1	FLuc counter 10.7µM, Rab9 prom act 1.41µM, ELG1 genotoxic inconclusive, SMN2 splice up 12.6µM, NPC1 prom act 3.55µM
COc1ccc(CCNC(=O)c2cc3c(=O)[nH]c4ccc(C)cc4c3s2)cc1OC	none (no result: Rab9 prom act, ELG1 genotoxic, KinaseGlo FLuc, NPC1 prom act)
CCc1cc2c(cc3c(=O)n(CC(=O)NC4CCCCC4)ncn32)s1	none (no result: Rab9 prom act, ELG1 genotoxic, KinaseGlo FLuc, NPC1 prom act)
CCC1CCCCN1C(=O)c1nn(-c2ccc(C)cc2)c(=O)c2c1c1ccccc1n2C (stereo not given)	none (no result: Rab9 prom act, ELG1 genotoxic, KinaseGlo FLuc, NPC1 prom act)
COc1ccc(C2=CC(=O)C=CC2=O)cc1	FLuc counter 8.5µM (no result: SMN2 splice up, KinaseGlo FLuc)
Nc1nc(-c2ccccc2)cc(N2CCCCC2)n1	none
CCCCCNC(=O)c1ccc2c(=O)[nH]c3c(C(=O)NCC4CCCO4)sc(=S)n3c2c1 (stereo not given)	FLuc counter inconclusive
